# How the values were obtained:
# Experiment in all cases: DAPPL (digital affinity profiling via proximity ligation, sequencing); 10 mM Tris-HCl pH 7.5, 50 mM NaCl, 1 mM DTT, 4% glycerol, room temperature, 30 min; GST-TFs on glutathione beads, 16-mer random dsDNA library, 0.1% formaldehyde crosslink after washing; high values mean tight binding
# FEV = target: T1, FEV (Homo sapiens, UniProt Q99581 1-238); settings: protein: recombinant; tags: N-terminal GST; dsDNA, one strand shown
# T1 sequence: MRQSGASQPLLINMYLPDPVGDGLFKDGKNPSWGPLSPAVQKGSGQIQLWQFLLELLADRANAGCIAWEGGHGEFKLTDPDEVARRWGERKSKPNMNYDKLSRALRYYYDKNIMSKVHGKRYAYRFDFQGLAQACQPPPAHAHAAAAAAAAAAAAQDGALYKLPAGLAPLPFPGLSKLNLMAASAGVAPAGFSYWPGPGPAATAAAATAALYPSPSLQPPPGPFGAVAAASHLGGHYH
# Method in brief: (§1)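 Binding signal is given per hexamer as its read frequency for a factor divided by its frequency in the tag-only sample. GST-fused human transcription factors were expressed in yeast, captured on glutathione beads, barcoded with DNA and pooled with that sample, then incubated with 200 nmole of a 16-mer random double-stranded DNA library in Tris/NaCl/DTT/glycerol buffer for 30 min at room temperature. The pools were then washed, crosslinked, proximity-ligated, amplified by PCR and sequenced on an Illumina NextSeq500.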
# ETV5 = ETV5 (Homo sapiens, UniProt P41161 1-510); settings: protein: recombinant; tags: N-terminal GST; dsDNA, one strand shown
# Sequence of ETV5 (P41161 whole entry): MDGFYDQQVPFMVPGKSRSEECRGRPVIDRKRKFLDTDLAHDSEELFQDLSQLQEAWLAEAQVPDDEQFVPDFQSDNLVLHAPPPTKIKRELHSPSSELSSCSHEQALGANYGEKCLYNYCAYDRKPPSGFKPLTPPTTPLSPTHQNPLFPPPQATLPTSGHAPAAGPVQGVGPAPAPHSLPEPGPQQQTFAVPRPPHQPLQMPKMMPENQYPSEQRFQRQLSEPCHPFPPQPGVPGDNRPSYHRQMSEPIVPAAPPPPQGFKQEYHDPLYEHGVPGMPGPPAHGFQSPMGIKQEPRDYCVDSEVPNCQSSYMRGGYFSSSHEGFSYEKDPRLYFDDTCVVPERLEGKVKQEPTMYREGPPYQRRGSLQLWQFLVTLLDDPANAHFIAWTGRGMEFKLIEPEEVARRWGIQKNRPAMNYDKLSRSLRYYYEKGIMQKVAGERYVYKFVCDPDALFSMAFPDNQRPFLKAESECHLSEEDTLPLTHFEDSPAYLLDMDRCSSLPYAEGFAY
# Method in brief: as §1
# HSF1 = HSF1 (Homo sapiens, UniProt Q00613 1-529); settings: protein: recombinant; tags: N-terminal GST; chain copies: 3; dsDNA, one strand shown
# Sequence of HSF1 (Q00613 whole entry): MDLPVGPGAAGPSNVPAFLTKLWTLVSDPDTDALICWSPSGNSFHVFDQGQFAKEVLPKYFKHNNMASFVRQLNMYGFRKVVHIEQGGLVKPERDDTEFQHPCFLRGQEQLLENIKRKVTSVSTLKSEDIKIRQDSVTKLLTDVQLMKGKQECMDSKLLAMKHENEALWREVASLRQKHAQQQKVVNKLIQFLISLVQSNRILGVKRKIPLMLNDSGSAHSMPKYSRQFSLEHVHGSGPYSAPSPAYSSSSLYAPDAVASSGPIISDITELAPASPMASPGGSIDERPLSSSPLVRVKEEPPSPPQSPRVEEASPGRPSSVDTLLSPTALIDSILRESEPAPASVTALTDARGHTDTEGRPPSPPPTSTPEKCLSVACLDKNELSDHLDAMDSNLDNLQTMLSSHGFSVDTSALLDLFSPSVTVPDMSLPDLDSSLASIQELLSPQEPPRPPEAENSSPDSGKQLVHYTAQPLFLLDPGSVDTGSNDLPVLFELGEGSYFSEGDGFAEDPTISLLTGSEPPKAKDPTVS
# Method in brief: as §1
# SPIC = target: T2, SPIC (Homo sapiens, UniProt Q8N5J4 1-248); settings: protein: recombinant; tags: N-terminal GST; dsDNA, one strand shown
# T2 sequence: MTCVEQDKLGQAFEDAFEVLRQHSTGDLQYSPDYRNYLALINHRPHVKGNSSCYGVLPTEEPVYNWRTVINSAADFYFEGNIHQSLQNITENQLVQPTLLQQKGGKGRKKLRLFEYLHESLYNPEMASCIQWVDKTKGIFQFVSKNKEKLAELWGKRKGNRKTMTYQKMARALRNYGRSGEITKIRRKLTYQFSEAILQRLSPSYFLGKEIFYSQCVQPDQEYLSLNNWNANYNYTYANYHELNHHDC
# Method in brief: as §1
# ELF4 = ELF4 (Homo sapiens, UniProt Q99607 1-663); settings: protein: recombinant; tags: N-terminal GST; dsDNA, one strand shown
# Sequence of ELF4 (Q99607 whole entry): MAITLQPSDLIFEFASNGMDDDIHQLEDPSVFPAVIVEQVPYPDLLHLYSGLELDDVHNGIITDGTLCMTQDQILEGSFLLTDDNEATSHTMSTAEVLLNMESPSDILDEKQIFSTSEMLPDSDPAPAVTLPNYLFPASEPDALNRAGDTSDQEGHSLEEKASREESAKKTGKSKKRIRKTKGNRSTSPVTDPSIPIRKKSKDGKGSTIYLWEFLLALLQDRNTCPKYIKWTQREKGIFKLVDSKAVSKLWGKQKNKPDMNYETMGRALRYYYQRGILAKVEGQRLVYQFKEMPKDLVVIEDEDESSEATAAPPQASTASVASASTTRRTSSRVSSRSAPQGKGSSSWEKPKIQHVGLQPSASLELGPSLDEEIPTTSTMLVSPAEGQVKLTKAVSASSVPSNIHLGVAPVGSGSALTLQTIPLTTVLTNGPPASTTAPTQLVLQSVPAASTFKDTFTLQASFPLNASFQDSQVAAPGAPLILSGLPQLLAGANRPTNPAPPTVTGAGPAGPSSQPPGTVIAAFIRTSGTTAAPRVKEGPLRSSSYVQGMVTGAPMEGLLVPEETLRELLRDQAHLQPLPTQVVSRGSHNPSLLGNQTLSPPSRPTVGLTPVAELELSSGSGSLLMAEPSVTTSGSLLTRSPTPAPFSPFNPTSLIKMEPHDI
# Method in brief: as §1
# ELK4 = target: T3, ELK4 (Homo sapiens, UniProt P28324-2 1-405); settings: protein: recombinant; tags: N-terminal GST; dsDNA, one strand shown
# T3 sequence: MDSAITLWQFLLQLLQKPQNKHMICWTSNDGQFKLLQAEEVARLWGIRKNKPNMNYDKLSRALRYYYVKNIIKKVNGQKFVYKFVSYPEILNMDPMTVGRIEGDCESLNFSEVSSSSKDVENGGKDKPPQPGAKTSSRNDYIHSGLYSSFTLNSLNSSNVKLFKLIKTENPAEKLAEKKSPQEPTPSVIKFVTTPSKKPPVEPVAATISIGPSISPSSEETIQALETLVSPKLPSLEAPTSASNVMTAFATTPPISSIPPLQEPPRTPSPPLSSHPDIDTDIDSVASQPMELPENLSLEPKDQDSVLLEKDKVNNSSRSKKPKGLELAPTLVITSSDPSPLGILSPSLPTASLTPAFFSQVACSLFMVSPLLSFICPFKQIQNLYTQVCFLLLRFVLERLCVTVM
# Method in brief: as §1
# ETV2 = target: T4, ETV2 (Homo sapiens, UniProt O00321 1-342); settings: protein: recombinant; tags: N-terminal GST; dsDNA, one strand shown
# T4 sequence: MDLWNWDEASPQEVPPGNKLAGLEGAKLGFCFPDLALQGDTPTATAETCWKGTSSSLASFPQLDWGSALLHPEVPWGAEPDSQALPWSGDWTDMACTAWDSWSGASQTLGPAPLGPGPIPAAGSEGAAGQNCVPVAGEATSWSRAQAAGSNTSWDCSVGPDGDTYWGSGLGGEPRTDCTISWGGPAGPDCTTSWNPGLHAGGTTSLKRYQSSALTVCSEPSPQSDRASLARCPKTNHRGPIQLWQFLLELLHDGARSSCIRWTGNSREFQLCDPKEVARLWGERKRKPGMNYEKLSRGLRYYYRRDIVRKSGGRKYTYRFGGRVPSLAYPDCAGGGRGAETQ
# Method in brief: as §1
# ELF3 = target: T5, ELF3 (Homo sapiens, UniProt P78545 1-371); settings: protein: recombinant; tags: N-terminal GST; dsDNA, one strand shown
# T5 sequence: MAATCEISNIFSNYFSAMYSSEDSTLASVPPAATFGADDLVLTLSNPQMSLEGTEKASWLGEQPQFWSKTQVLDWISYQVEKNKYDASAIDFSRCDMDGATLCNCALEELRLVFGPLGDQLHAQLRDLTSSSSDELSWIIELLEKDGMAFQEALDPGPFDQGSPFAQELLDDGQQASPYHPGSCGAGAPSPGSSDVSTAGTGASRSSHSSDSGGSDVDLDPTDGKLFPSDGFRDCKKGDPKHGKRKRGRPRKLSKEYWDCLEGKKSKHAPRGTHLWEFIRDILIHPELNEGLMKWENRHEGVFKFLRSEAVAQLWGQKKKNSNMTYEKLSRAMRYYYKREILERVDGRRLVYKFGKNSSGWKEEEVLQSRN
# Method in brief: as §1
# CRX = CRX (Homo sapiens, UniProt O43186 1-299); settings: protein: recombinant; tags: N-terminal GST; dsDNA, one strand shown
# Sequence of CRX (O43186 whole entry): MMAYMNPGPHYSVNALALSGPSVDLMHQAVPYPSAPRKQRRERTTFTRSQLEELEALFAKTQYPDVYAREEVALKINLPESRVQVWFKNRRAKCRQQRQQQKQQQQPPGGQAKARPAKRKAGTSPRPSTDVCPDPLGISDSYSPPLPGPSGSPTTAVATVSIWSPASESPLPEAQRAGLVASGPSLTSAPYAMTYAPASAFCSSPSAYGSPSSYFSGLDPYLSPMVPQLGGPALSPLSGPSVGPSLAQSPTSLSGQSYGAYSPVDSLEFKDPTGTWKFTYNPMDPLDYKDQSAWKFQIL
# Method in brief: as §1
# ETV1 = ETV1 (Homo sapiens, UniProt P50549 1-477); settings: protein: recombinant; tags: N-terminal GST; dsDNA, one strand shown
# Sequence of ETV1 (P50549 whole entry): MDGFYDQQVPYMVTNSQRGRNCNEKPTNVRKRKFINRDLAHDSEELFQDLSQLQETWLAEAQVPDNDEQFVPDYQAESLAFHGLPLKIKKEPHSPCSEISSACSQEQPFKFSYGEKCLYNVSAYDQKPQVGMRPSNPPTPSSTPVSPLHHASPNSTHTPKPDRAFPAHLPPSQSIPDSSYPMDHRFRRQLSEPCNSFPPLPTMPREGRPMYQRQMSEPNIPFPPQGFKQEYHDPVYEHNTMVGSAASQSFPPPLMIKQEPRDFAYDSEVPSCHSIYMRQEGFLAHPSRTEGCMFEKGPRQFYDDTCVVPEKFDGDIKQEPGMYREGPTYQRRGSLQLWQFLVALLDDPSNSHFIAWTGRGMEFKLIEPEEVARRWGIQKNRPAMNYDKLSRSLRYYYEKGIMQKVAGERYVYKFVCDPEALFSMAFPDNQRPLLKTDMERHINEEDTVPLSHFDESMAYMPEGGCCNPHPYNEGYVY
# Method in brief: as §1
# ERF = target: T6, ERF (Homo sapiens, UniProt P50548 1-548); settings: protein: recombinant; tags: N-terminal GST; dsDNA, one strand shown
# T6 sequence: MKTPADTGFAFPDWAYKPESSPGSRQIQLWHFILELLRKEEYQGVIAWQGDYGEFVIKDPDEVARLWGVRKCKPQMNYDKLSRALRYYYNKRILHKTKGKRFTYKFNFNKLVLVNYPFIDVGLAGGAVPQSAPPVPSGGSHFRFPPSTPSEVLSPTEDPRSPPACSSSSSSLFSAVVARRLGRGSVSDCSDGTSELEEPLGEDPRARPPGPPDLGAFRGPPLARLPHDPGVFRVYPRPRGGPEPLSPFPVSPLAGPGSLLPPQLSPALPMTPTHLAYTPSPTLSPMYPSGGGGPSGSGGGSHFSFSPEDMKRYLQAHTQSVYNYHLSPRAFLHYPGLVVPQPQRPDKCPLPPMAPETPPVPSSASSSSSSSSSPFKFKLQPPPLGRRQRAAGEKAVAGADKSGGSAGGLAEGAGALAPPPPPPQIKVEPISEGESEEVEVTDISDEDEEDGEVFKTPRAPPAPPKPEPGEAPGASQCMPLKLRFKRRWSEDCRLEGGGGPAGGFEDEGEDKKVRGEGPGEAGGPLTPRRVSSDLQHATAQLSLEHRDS
# Method in brief: as §1
# ETV3L = target: T7, ETV3L (Homo sapiens, UniProt Q6ZN32 1-361); settings: protein: recombinant; tags: N-terminal GST; dsDNA, one strand shown
# T7 sequence: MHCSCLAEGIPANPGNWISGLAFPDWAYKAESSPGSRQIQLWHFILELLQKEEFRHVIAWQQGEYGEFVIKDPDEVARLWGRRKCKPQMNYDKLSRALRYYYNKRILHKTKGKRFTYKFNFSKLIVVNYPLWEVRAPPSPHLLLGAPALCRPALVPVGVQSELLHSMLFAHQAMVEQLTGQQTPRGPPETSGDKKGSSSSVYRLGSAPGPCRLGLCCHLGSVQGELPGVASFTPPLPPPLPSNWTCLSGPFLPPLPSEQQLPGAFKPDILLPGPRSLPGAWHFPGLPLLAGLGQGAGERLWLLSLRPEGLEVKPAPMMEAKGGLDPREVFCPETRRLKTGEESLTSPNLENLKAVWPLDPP
# Method in brief: as §1
# ETS2 = target: T8, ETS2 (Homo sapiens, UniProt P15036 1-469); settings: protein: recombinant; tags: N-terminal GST; dsDNA, one strand shown
# T8 sequence: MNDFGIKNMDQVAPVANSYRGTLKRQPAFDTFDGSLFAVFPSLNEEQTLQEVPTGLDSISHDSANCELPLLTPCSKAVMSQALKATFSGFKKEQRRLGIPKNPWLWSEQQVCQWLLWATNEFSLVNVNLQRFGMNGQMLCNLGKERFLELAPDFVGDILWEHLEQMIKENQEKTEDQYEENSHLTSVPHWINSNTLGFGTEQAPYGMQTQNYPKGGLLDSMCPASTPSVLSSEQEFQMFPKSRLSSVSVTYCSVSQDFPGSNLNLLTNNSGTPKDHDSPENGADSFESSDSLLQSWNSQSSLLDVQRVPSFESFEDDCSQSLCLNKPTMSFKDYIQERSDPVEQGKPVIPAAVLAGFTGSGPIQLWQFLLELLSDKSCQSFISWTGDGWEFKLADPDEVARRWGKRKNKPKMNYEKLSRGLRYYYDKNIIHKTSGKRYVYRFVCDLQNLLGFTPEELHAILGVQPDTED
# Method in brief: as §1
# SPDEF = target: T9, SPDEF (Homo sapiens, UniProt O95238 1-335); settings: protein: recombinant; tags: N-terminal GST; dsDNA, one strand shown
# T9 sequence: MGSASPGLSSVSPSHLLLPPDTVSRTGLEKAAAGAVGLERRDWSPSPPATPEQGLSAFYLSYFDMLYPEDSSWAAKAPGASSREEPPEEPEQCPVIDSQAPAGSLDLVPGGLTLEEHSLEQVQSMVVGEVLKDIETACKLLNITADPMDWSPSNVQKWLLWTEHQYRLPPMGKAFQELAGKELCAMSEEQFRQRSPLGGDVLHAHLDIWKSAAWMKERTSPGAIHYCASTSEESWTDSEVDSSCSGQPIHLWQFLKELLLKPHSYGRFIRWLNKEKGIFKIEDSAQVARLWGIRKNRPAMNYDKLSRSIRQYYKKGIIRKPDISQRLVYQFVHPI
# Method in brief: as §1
# ETV7 = target: T10, ETV7 (Homo sapiens, UniProt Q9Y603 1-341); settings: protein: recombinant; tags: N-terminal GST; dsDNA, one strand shown
# T10 sequence: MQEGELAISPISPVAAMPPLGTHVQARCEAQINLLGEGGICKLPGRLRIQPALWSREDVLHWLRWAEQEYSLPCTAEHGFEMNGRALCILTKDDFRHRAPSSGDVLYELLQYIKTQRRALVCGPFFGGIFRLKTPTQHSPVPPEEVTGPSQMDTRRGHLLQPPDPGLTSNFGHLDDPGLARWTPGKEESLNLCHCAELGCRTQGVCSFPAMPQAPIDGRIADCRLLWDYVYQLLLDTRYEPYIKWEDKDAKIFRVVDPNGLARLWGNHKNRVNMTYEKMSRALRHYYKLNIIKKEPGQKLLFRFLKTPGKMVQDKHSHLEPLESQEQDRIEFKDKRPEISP
# Method in brief: as §1
# ELF5 = target: T11, ELF5 (Homo sapiens, UniProt Q9UKW6-2 1-255); settings: protein: recombinant; tags: N-terminal GST; dsDNA, one strand shown
# T11 sequence: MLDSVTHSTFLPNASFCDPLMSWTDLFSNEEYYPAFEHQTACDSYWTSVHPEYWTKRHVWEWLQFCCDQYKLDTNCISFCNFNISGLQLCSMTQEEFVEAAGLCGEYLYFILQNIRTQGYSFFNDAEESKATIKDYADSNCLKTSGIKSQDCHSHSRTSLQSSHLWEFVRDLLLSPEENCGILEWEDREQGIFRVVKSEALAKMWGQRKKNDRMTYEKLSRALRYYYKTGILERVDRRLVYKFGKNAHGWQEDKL
# Method in brief: as §1
# ETV3 = target: T12, ETV3 (Homo sapiens, UniProt P41162-2 1-143); settings: protein: recombinant; tags: N-terminal GST; dsDNA, one strand shown
# T12 sequence: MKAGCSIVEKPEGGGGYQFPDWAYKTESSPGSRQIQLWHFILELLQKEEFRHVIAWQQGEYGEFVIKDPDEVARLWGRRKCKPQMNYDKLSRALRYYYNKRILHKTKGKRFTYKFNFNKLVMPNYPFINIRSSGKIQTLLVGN
# Method in brief: as §1
# ETV6 = ETV6 (Homo sapiens, UniProt P41212 1-452); settings: protein: recombinant; tags: N-terminal GST; dsDNA, one strand shown
# Sequence of ETV6 (P41212 whole entry): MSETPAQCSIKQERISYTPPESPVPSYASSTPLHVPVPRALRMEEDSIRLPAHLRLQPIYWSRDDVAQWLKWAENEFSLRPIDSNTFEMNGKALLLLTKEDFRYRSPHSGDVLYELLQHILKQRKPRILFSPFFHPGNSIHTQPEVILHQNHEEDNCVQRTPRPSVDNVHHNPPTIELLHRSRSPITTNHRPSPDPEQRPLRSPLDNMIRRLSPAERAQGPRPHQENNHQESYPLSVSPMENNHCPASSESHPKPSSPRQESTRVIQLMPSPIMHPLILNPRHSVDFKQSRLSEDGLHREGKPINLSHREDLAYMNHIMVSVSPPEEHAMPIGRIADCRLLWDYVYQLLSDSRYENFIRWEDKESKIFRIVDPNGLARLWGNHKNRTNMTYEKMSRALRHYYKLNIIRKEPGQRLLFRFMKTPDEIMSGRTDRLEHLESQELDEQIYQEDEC
# Method in brief: as §1
sequence,measurement,setting,value
TTTTCA,binding signal,FEV,"1.17 fold enrichment (6-mer frequency, TF over GST control)"
same,binding signal,ETV5,"1.2 fold enrichment (6-mer frequency, TF over GST control)"
same,binding signal,HSF1,"1.14 fold enrichment (6-mer frequency, TF over GST control)"
same,binding signal,SPIC,"1.22 fold enrichment (6-mer frequency, TF over GST control)"
same,binding signal,ELF4,"1.27 fold enrichment (6-mer frequency, TF over GST control)"
same,binding signal,ELK4,"1.2 fold enrichment (6-mer frequency, TF over GST control)"
same,binding signal,ETV2,"1.24 fold enrichment (6-mer frequency, TF over GST control)"
same,binding signal,ELF3,"1.31 fold enrichment (6-mer frequency, TF over GST control)"
same,binding signal,CRX,"1.28 fold enrichment (6-mer frequency, TF over GST control)"
same,binding signal,ETV1,"1.22 fold enrichment (6-mer frequency, TF over GST control)"
same,binding signal,ERF,"1.24 fold enrichment (6-mer frequency, TF over GST control)"
same,binding signal,ETV3L,"1.26 fold enrichment (6-mer frequency, TF over GST control)"
same,binding signal,ETS2,"1.14 fold enrichment (6-mer frequency, TF over GST control)"
same,binding signal,SPDEF,"1.18 fold enrichment (6-mer frequency, TF over GST control)"
same,binding signal,ETV7,"1.26 fold enrichment (6-mer frequency, TF over GST control)"
same,binding signal,ELF5,"1.25 fold enrichment (6-mer frequency, TF over GST control)"
same,binding signal,ETV3,"1.31 fold enrichment (6-mer frequency, TF over GST control)"
same,binding signal,ETV6,"1.21 fold enrichment (6-mer frequency, TF over GST control)"

# — PMC7862700, “An all-to-all approach to the identification of sequence-specific readers for epigenetic DNA modifications on cytosine”
